Measured values taken from PubChem BioAssay (NCATS).
Inconclusive results are not listed. The source made the active and inactive calls. Calls come from the whole dose curve; as a rule, active = well fitted cell-killing curve with a large enough effect; inconclusive = small, poorly fitted or top-dose-only effect; inactive = flat fitted curve, though single readings scatter.

Assay: Cell Viability - Mesenchymal (AID 546);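 note: cells exposed to compound for 40 hours before reading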;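 for activity change, negative = cytotoxicity: 0% = DMSO only and -100% = 100 µM tamoxifen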
Conditions: mesenchymal cells viability, qHTS; activity change, negative = cytotoxicity: at 91.7 µM (top of the series)
From the text: NIH Chemical Genomics Center [NCGC]
NIH Molecular Libraries Screening Centers Network [MLSCN]
National Institutes of Environmental Health Sciences [NIEHS]
National Toxicology Program [NTP]
We have developed a 1536-well cell-based assay for quantitative high throughput screening (qHTS) against a number of cell lines to determine in vitro cytotoxicity of small molecules. This particular assay uses the kidney mesenchymal cell line which is derived from normal human renal glomeruli.
NCGC Assay Protocol Summary:
The CellTiter-Glo luminescent cell viability assay (Promega) is a homogeneous method to measure the number of viable cells in culture. The end point readout of this assay is based on quantitation of intracellular ATP, an indicator of metabolic activity, using the luciferase reaction. Luciferase catalyzes the oxidation of beetle Luciferin to oxyluciferin and light in the presence of ATP. The luminescent signal is proportional to amount of ATP present.
Using the CellTiter-Glo luminescent cell viability assay, the amount of cellular ATP was measured in the kidney mesenchymal cell line with complete culture medium following compound treatment for 40 hours. The assay was performed in opaque white Kalypsys 1536-well plates. In the screen, tamoxifen and doxorubicin were used as positive controls. Library compounds were measured for their ability to cause acute toxicity in the cell line, as reflected by a decrease in intracellular ATP levels, in a concentration-dependent manner. […] AC50 values were determined from concentration-response data modeled with the standard Hill equation.
qHTS protocol for CellTiter Glo kidney mesenchymal cells cellular assay
[Step] [Parameter] [Value] [Description]
1. Reagent; 5 uL; 1000 kidney mesenchymal cells/well
2. Time; 5 hr; 37 °C incubation
4. Controls; 23 nL; Tamoxifen 0.34 uM to 100 uM & Doxorubicin 0.02 nM to 100 uM
5. Time; 40 hr; 37 °C incubation
6. Reagent; 5 uL; CellTiter Glo reagent
7. Time; 20 min; Room Temperature
8. Detection; Luminescence; Viewlux plate reader
Keywords: cell viability, cytotoxicity, Kidney mesenchymal cell line, luminescence, NTPHTS, NTPHTS_NCGC, NIEHS, EPA, DSSTox, MLSMR, MLSCN, NIH Roadmap, qHTS, NCGC
Potency is the fitted concentration of half-maximal effect.

Compound	activity change, negative = cytotoxicity	Potency
O=C(OCC(COC(=O)c1ccccc1)(COC(=O)c1ccccc1)COC(=O)c1ccccc1)c1ccccc1	2.34% (inactive)	
C/C=C1\C(=O)C[C@H]2[C@@H]3CCC4=CC(=O)CC[C@]4(C)[C@H]3CC[C@]12C	-11.1% (inactive)	
C=CC(=O)OCCOCCOC(=O)C=C	-100% (active)	
CN(C)c1ccc(C2(c3ccc(N(C)C)cc3)OC(=O)c3cc(N(C)C)ccc32)cc1	-1.81% (inactive)	
CC/C(=C(\c1ccccc1)c1ccc(OCCN(C)C)cc1)c1ccc(O)cc1		31.6 µM (active)
CN1[C@H]2CC(OC(=O)[C@H](CO)c3ccccc3)C[C@H]1[C@H]1O[C@H]12 (stereo partly drawn)		inactive
O=Cc1ccc(Cl)c(Cl)c1	7.76% (inactive)	
CCCCCC/C(C=O)=C\c1ccccc1	4.81% (inactive)	
O=[N+]([O-])c1cc([N+](=O)[O-])c2ccc(S(=O)(=O)O)cc2c1O	10.9% (inactive)	
CCC(C)Nc1ccc(NC(C)CC)cc1 (stereo not drawn)		12.6 µM (active)
c1ccc2c(c1)ccc1cc3c(ccc4ccccc43)cc12	-3.83% (inactive)	
Nc1ccc2cc3ccccc3cc2c1	0.436% (inactive)	
C=CC(=O)OCC(CO)(COC(=O)C=C)COC(=O)C=C	-91.9% (active)	
O=C=Nc1ccc(Cc2ccc(N=C=O)cc2)cc1	-2.24% (inactive)	
ClC1=C(Cl)C(Cl)(Cl)C(Cl)=C1Cl	11.3% (inactive)	
O=C(/C=C/c1ccc(O)c(O)c1)OC1C[C@](O)(C(=O)O)C[C@@H](O)[C@H]1O (stereo partly drawn)		inactive
C=C(C)c1ccccc1	4.37% (inactive)	
CNc1ccc(O)cc1		31.6 µM (active)
Cc1cccc(O)c1C	-3.32% (inactive)	
Cc1ccc(S(=O)(=O)Oc2ccc(N=Nc3ccc(-c4ccc(N=Nc5c(O)ccc6cc(S(=O)(=O)O)cc(S(=O)(=O)O)c56)c(C)c4)cc3C)cc2)cc1		31.6 µM (active)
Cc1cc(O)c(C(C)(C)C)cc1Sc1cc(C(C)(C)C)c(O)cc1C		15.8 µM (active)
CCCCCCCC[N+](CCCCCCCC)(CCCCCCCC)CCCCCCCC		10 µM (active)
CC(=O)Nc1ccc(C(=O)CCl)cc1		12.6 µM (active)
